Drawing on PubChem BioAssay (EPA / NIEHS), this text covers outcome for 39 molecules.

Inconclusive results are not listed. Active and inactive are the calls of the source. Rule for the calls, unless noted: active = hit-call score of the fitted dose curve at least 0.9, where 1 is the maximum; inactive = score below 0.9.

The first assay in a line: CCTE_Harrill_HTTr_Viability_MCF7: CCTE's 6-hour Cell Viability Assessment for the High-Throughput Transcriptomics (HTTr) Platform, in MCF-7 cells cultured in DMEM + 10% fetal bovine serum, Harrill Lab (AID 2284010). The procedure, abridged:
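MCF-7 cells in DMEM + 10% FBS, 384-well, exposed 6 h to an eight-point dilution series. Membrane integrity scored by high-content imaging of propidium iodide exclusion; bidirectional fit versus DMSO.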
Turning to `CC1=CC(=O)C(C(C)C)CC1` (configuration not stated), the result was inactive. Regarding `C=O.C=O.C=O.C=O.C=O.[Fe]`, the outcome was inactive.

Take `O=C(O)c1ccccc1C(=O)OC1CCCCC1`: the outcome was inactive. For the molecule `CC(=CC(C)(C)C)CC(C)(C)C`, the result was inactive.

Take `Clc1ccc(-c2nc3sccn3c2/C=N/OCc2ccc(Cl)c(Cl)c2)cc1`: the result was inactive. In the case of `O=C[C@H](O)[C@@H](O)[C@@H](O)CO`, the result was inactive. For `Cc1cc(N=Nc2c(O)ccc3ccccc23)c(S(=O)(=O)O)cc1Cl`, the outcome was inactive.

On to `NCCNCCNCCNCCN`, for which the outcome was inactive.

With `OCCS`, the outcome was inactive.

On to `CCC(=O)O[C@H]1[C@H](O[C@@H]2[C@@H](C)[C@H](O[C@H]3C[C@@](C)(OC)[C@@H](O)[C@H](C)O3)[C@@H](C)C(=O)O[C@H](CC)[C@@](C)(O)[C@H](O)[C@@H](C)C(=O)[C@H](C)C[C@@]2(C)O)O[C@H](C)C[C@@H]1N(C)C`, for which the result was inactive.

For `CCCCCCCCOC(=O)c1ccccc1C(=O)O`, the outcome was inactive.

With `CCOc1ccc2ccccc2c1`, the outcome was inactive.

As to `O=CO`, the outcome was inactive. With `CN1[C@@H]2CC[C@H]1CC(OC(=O)C(CO)c1ccccc1)C2` (some centres not stated), the outcome was inactive. For the molecule `COc1c2occc2c(OC)c2c(=O)cc(C)oc12`, the outcome was inactive. Still for that read-out and setting: then `Nc1c(S(=O)(=O)O)cc(Nc2ccccc2)c2c1C(=O)c1ccccc1C2=O`, with “inactive”. Still for that read-out and setting: then `CCOC(=O)C(C)CC` (configuration not stated), with “inactive”; and `CCCCN1C(=O)c2ccccc2C1=O`, with “inactive”.

For `CCCCCC1=C(C)CCC1=O`, the result was inactive. For the molecule `O=c1ccc2ccc(O)cc2o1`, the result was inactive. In the case of `C=C1CCC2CC1C2(C)C` (configuration not stated), the outcome was inactive. The same measure, in the same setting: next, `Nc1nc2nc[nH]c2c(=O)[nH]1`: “inactive”; `Cc1ncc(C[n+]2csc(CCO)c2C)c(N)n1`: “inactive”; `CCOC(=O)[C@@H](C)Oc1ccc(Oc2cnc3cc(Cl)ccc3n2)cc1`: “inactive”. On to `CC(CC(C)(C)C)CC(C)(C)C`, for which the outcome was inactive. `OCCC1CCCCN1` (configuration not stated): the result was inactive. For the molecule `CC(=O)C(=NNc1ccc(-c2ccc(NN=C(C(C)=O)C(=O)Nc3ccc(C)cc3C)c(Cl)c2)cc1Cl)C(=O)Nc1ccc(C)cc1C`, the outcome was inactive. The same measure, in the same setting: next, `CCOCCOC(=O)C=Cc1ccc(OC)cc1`: “inactive”; `CCCCCCCCCCCCCCCC=O`: “inactive”. Regarding `O=c1cc(-c2ccccc2)oc2c1ccc1ccccc12`, the result was inactive. For the molecule `CCCCOC(=O)/C=C/C(=O)OCCCC`, the outcome was inactive. Still for that read-out and setting: next, `CCOC(=O)c1ccccc1C(=O)O`: “inactive”. For the molecule `C/C(=C\c1ccc(C(=O)O)cc1)c1ccc2c(c1)C(C)(C)CCC2(C)C`, the outcome was inactive. Take `CO[Si](OC)OC`: the result was inactive. For `CC1CN(c2cc3c(cc2F)c(=O)c(C(=O)O)cn3-c2ccc(F)cc2F)CCN1` (configuration not stated), the result was inactive. Take `NC[C@H](O)c1ccc(O)c(O)c1`: the outcome was inactive. With `CC(=O)c1cccc2ccccc12`, the result was inactive.

Consider `CCCCc1nc(Cl)c(CO)n1Cc1ccc(-c2ccccc2-c2nnn[nH]2)cc1`, for which the result was inactive. On the same count and under the same terms, next, `CC(=O)C(O)O`: “inactive”.

Another assay is described as follows: CCTE_Harrill_HTTr_Apoptosis_MCF7: CCTE's 6-hour Apoptosis Assessment for the High-Throughput Transcriptomics (HTTr) Platform, in MCF-7 cells cultured in DMEM + 10% fetal bovine serum, Harrill Lab (AID 2284011). The procedure, abridged: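 High-content imaging of CellEvent Caspase 3/7 Green signal follows a six-hour exposure, with eight concentrations per chemical. MCF-7 cells grown in DMEM plus 10% fetal bovine serum; activity fitted in both directions against DMSO.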
As for `Cc1cc(N=Nc2c(O)ccc3ccccc23)c(S(=O)(=O)O)cc1Cl`, the result was inactive. On the same count and under the same terms, then `OCCS`, with “inactive”. For the molecule `CCCCCCCCOC(=O)c1ccccc1C(=O)O`, the result was inactive. Still for that read-out and setting: next, `CCOc1ccc2ccccc2c1`: “inactive”; `COc1c2occc2c(OC)c2c(=O)cc(C)oc12`: “inactive”. For the molecule `CCOC(=O)C(C)CC` (configuration not stated), the outcome was inactive. In the case of `CCCCN1C(=O)c2ccccc2C1=O`, the result was inactive. In the case of `C/C(=C\c1ccc(C(=O)O)cc1)c1ccc2c(c1)C(C)(C)CCC2(C)C`, the outcome was inactive. Same read-out and setting: then `CO[Si](OC)OC`, with “inactive”.

Another assay in a line: CCTE_Harrill_HTTr_CellCount_MCF7: CCTE's Cell Proliferation Assessment for the High-Throughput Transcriptomics (HTTr) Platform, Harrill Lab (AID 2284012; active = hit-call score of the fitted dose curve at least 0.9, where 1 is the maximum;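 note: cells exposed to compound for six hours; intended direction is loss of nuclei count meaning fewer cells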). Summed up:
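MCF7 cells exposed 6 hours to an eight-point dilution series; Hoechst-stained nuclei counted by high-content imaging. Bidirectional curve fitting against DMSO baseline.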
For the molecule `CC1=CC(=O)C(C(C)C)CC1` (configuration not stated), the result was inactive. On to `O=C(O)c1ccccc1C(=O)OC1CCCCC1`, for which the call was inactive.

Regarding `CC(=CC(C)(C)C)CC(C)(C)C`, the molecule was called inactive. With `O=C[C@H](O)[C@@H](O)[C@@H](O)CO`, the outcome was inactive. `Cc1cc(N=Nc2c(O)ccc3ccccc23)c(S(=O)(=O)O)cc1Cl`: the result was inactive.

Take `NCCNCCNCCNCCN`: the molecule was called inactive. For `OCCS`, the molecule was called inactive.

Regarding `CCC(=O)O[C@H]1[C@H](O[C@@H]2[C@@H](C)[C@H](O[C@H]3C[C@@](C)(OC)[C@@H](O)[C@H](C)O3)[C@@H](C)C(=O)O[C@H](CC)[C@@](C)(O)[C@H](O)[C@@H](C)C(=O)[C@H](C)C[C@@]2(C)O)O[C@H](C)C[C@@H]1N(C)C`, the outcome was inactive.

As to `CCCCCCCCOC(=O)c1ccccc1C(=O)O`, the call was inactive. Consider `CCOc1ccc2ccccc2c1`, for which the molecule was classed as inactive. In the case of `CN1[C@@H]2CC[C@H]1CC(OC(=O)C(CO)c1ccccc1)C2` (some centres not stated), the outcome was inactive.

As to `COc1c2occc2c(OC)c2c(=O)cc(C)oc12`, the molecule was classed as inactive. For `Nc1c(S(=O)(=O)O)cc(Nc2ccccc2)c2c1C(=O)c1ccccc1C2=O`, the call was inactive. On to `CCCCCC1=C(C)CCC1=O`, for which the result was inactive.

As for `O=c1ccc2ccc(O)cc2o1`, the outcome was inactive.

For the molecule `C=C1CCC2CC1C2(C)C` (configuration not stated), the outcome was inactive. With `Nc1nc2nc[nH]c2c(=O)[nH]1`, the molecule was called inactive. With `Cc1ncc(C[n+]2csc(CCO)c2C)c(N)n1`, the result was inactive.

Consider `CC(CC(C)(C)C)CC(C)(C)C`, for which the molecule was called inactive. Still for that read-out and setting: next, `CC(=O)C(=NNc1ccc(-c2ccc(NN=C(C(C)=O)C(=O)Nc3ccc(C)cc3C)c(Cl)c2)cc1Cl)C(=O)Nc1ccc(C)cc1C`: “inactive”; `CCOCCOC(=O)C=Cc1ccc(OC)cc1`: “inactive”. With `CCCCCCCCCCCCCCCC=O`, the result was inactive. With `O=c1cc(-c2ccccc2)oc2c1ccc1ccccc12`, the outcome was inactive.

With `C/C(=C\c1ccc(C(=O)O)cc1)c1ccc2c(c1)C(C)(C)CCC2(C)C`, the outcome was inactive. For the molecule `CO[Si](OC)OC`, the molecule was called inactive.

Turning to `CC1CN(c2cc3c(cc2F)c(=O)c(C(=O)O)cn3-c2ccc(F)cc2F)CCN1` (configuration not stated), the outcome was inactive. Same read-out and setting: then `NC[C@H](O)c1ccc(O)c(O)c1`, with “inactive”; and `CCCCc1nc(Cl)c(CO)n1Cc1ccc(-c2ccccc2-c2nnn[nH]2)cc1`, with “inactive”. On the same count and under the same terms, next, `CC(=O)C(O)O`: “inactive”.
